FLuc modulator: inhibits or activates purified firefly luciferase, miR-21 counter-screen; P08659; purified FLuc, Km substrates, luminescence inhibition; Potency, µM (highest dose often 57.5 µM), inactives show at the top dose activity change, negative = inhibition, most hits filed as inhibitors; 360,000 tested, 6.9% active; AID 588342;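 further: plate controls were vehicle for no effect and reference inhibitor for full effect; nearly all actives have a fitted effect of over 55% in size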
Target sequence (P08659 whole entry, looked up): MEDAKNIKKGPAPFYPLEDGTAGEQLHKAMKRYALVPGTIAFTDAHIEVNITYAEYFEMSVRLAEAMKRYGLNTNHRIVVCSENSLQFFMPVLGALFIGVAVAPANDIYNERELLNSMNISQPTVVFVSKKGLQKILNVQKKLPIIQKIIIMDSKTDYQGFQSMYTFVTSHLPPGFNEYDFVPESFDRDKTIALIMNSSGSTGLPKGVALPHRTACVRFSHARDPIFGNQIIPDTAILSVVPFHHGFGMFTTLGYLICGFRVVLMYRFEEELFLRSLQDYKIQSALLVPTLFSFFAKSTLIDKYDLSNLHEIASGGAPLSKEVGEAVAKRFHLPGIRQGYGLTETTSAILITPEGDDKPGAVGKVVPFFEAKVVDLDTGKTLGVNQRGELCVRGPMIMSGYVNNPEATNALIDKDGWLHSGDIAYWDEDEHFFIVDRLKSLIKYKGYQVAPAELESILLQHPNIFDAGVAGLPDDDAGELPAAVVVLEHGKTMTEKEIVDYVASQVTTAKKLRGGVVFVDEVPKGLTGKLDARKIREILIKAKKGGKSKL
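Purified P. pyralis luciferase, 10 nM final, with Km-level 10 uM D-luciferin and 10 uM ATP in 50 mM Tris acetate pH 7.5, 10 mM Mg acetate, 0.01% Tween-20, 0.05% BSA; 6-point qHTS titration about 60 µM downward; luminescence read.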
ELG1 genotox: inducers of genotoxicity in HEK293T ELG1-luciferase cells. Potency, µM (highest dose often 46 µM), without a hit: at the highest dose activity change, positive = activation, most hits filed as activators. HEK293T ELG1-luciferase reporter, luminescence, 16 h. AID 504466. 330,000 tested, 1.3% active; further: % of control where 0% means no effect; nearly all actives have a fitted effect of over 60% in size
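ELG1-luciferase HEK293T cells, 2,000/well; compound pinned in; 16 hr, 37 °C, 5% CO2; ONE-Glo, 30 min RT; luminescence on CCD imager.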
Rab9 promoter act: Rab9 promoter activation. Huh7 Rab9 promoter-luciferase reporter, luminescence, 24 h. Potency, µM (doses to about 9.22 µM), inactives show at the top dose activation, negative = inhibition, actives largely listed as activators. 320,000 tested, 2.8% active; further: % of control where 0% means no effect; nearly all actives have a fitted effect of over 60% in size
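Luminescence read-out: Huh7 cells stably expressing Rab9-luciferase, treated 24 h with compound at 37 °C, then lysed with luciferase reagent for 10 min at ambient before reading.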
Luc counter: blocks Kinase-Glo luciferase, a counter-screen artifact; Q27757; Kinase-Glo luciferase, ATP luminescence, 8 min; Potency, µM (top dose mostly 38.3 µM), for inactives: top-dose activity change, negative = inhibition, most hits filed as inhibitors; 200,000 tested, 0.28% active; AID 1379; further: on the % scale 0 is the no-effect control and ±100 the full control effect; nearly all actives have a fitted effect of over 60% in size
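Substrate mix (final 50 mM imidazole pH 7.2, 50 mM KCl, 7 mM MgCl2, 10 uM ATP, 0.01% Tween 20, 0.05% BSA) plus pin-tool compound, then Kinase-Glo detection mix; 8 min ambient, luminescence read.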
NPC1 promoter act: NPC1 promoter activation. Huh7 NPC1 promoter luciferase reporter, 24 h. Potency, µM (titrated, usually from 9.22 µM), for inactives: at the highest dose activation, most hits filed as activators. 320,000 tested, 2.4% active; further: % of control where 0% means no effect; nearly all actives have a fitted effect of over 60% in size
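Quantitative HTS used a cell-based reporter: Huh7 cells stably bearing the NPC1 promoter upstream of luciferase were treated with compounds for 24 h, and promoter activation was read as luminescence.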
SMN2 splice enh: enhancers of SMN2 splice variant expression; HEK293 SMN2-luciferase splicing reporter, luminescence, 30-36 h; Potency, µM (series often up to 46.1 µM), inactives show at the highest dose activity change, positive = activation, usual class: activators; 210,000 tested, 2.8% active; AID 1458; further: % of control where 0% means no effect; nearly all actives have a fitted effect of over 55% in size
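qHTS luciferase splicing reporter: luminescence rises when SMN2 exon 7 is included in transfected HEK293 cells. Compound exposure lasted 30-36 h at 37C, with 4.5 mM final sodium butyrate as control, followed by a ONE-Glo read.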
* = called active by the depositor; ? = inconclusive; · = no result given; [ ] = another dose, or the depositor's remark. Sampled rows, rich in hits. Any-hit rate of the full collection: about 7.3%. The call rests on the fitted dose curve; in most records, active means well fitted curve in the direction sought with a large enough effect; inconclusive means small, poorly fitted or top-dose-only effect, or another doubt; inactive means no such curve, though single readings can be large; an effect the other way counts as inactive or inconclusive. Potency means the concentration at half of the fitted maximal effect.

SMILES | FLuc modulator | ELG1 genotox | Rab9 promoter act | Luc counter | NPC1 promoter act | SMN2 splice enh
COc1ccccc1/C=C/C=N/NC(=O)c1ccncc1 | ? | 1% | 0% | 3% | 0% | 9%
O=C(O)c1ccccc1C(=O)c1ccc(-c2ccccc2)cc1 | 21µM* | 5% | 1%[1.84 µM] | · | 13% | ·
CCc1ccc(-n2c(N3CCN(c4ccc(F)cc4)CC3)nc3ccccc3c2=O)cc1 | 1% | · | · | · | · | -28%
CCCCCc1ccc(-c2ccc(Br)cc2)nc1 | 2.1µM* | · | · | · | · | -1%
CCOc1cnc(-c2ccc(OC)cc2)o1 | 9.5µM* | ? | ? | -2% | 2.5µM* | ?
Cc1c(C(=O)NCCc2ccc(Cl)cc2)cccc1-n1cnc2cccnc21 | 7% | · | · | · | · | ·
Cc1ccc(C)c(Cn2c3ccccc3c3cnn(CC(=O)NC4CCC(C)CC4)c(=O)c32)c1 (configuration not stated) | -3% | · | · | · | · | -9%
Cc1ccc2cc(/C=N/NC(=O)c3ccc(F)cc3)c(Cl)nc2c1 | -2% | ? | 0% | 2% | -3% | -22%
O=C(COC(=O)c1ccc(Br)o1)Nc1ncc([N+](=O)[O-])s1 | 17µM* | 4% | 22% | · | 17% | ·

Screens (PubChem)
